# Results taken from PubChem BioAssay (NCI).
# The panel holds about 83,000 compounds, 20% with a hit somewhere; the sample as a whole holds those more often.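 The test compound was applied at a single concentration to cells in 96-well plates for 48 hours, and percent growth was recorded.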 A number with no mark means an inactive call. Calls of active or inactive are those of the source. Rule for the calls: active = growth percent below 10; inactive = the rest.
# Test system: MDA-MB-435 melanoma
# Experiment: NCI-60 one-dose screen, 48 h (100 = growth as untreated, 0 = no growth, -100 = all killed)
# Details: 10 µM unless noted
row,SMILES,growth
1,CCOc1ccc(-n2nc(C(=O)NCc3ccccc3OC)nc2-c2cc(OC)c(OC)c(OC)c2)cc1,22.1%
2,O=C(CCCCCCN1CC(=O)N2[C@H](c3ccc(Br)cc3)c3[nH]c4ccccc4c3C[C@@H]2C1=O)NO,26.2%
3,CCN1C(=O)N(CC)C2Nn3c(s/c(=C\c4ccccc4Br)c3=O)=NC21 (stereo unspecified),-62.1% (active)
4,COC(=O)c1nc(-c2ccccc2)oc1S(=O)(=O)NCC(c1ccc(Cl)cc1)N1CCOCC1 (stereo unspecified),64.8%
5,CC1=C(C(=O)Nc2nc(-c3ccc(Cl)cc3)cs2)[C@H](c2ccc(O)cc2)NC(=O)N1,101%
6,COc1ccc(C(=O)c2cc3c(N)c(C(=O)Nc4ccccc4)sc3nc2C)cc1,-5.47% (active)
7,C#CC#CC#CC#CC#CC#CC#CC#CC[C@@H]1OC[C@@H](COC(=O)O[C@@H](C(=O)O[C@H]2C[C@@]3(O)[C@@H](OC(=O)c4ccccc4)[C@@H]4[C@]5(OC(C)=O)CO[C@@H]5C[C@H](O)[C@@]4(C)C(=O)[C@H](OC(C)=O)C(=C2C)C3(C)C)[C@@H](NC(=O)c2ccccc2)c2ccccc2)O1,101%
8,CNCc1cccc2c1OCCOCCOCCNS(=O)(=O)c1ccc(cc1)-c1cnc(N)c(n1)C(=O)N2,35.1%
9,CC1(C)OB(O)c2cc(-c3nc4ccc5[nH]ncc5c4c4c3CCCC4)ccc21,48.8%
10,COc1ccc(/C=C2\COc3ccc(O)cc3C2=O)cc1,78.7%
11,CN1C(=O)/C(=C/c2ccc(C(=O)Nc3ncc(Cc4cccc(Cl)c4)s3)cc2)SC1=S,5.05% (active)
12,CN(C)c1ccc(-c2nc(-c3ccccc3)c(-c3ccccc3)[nH]2)cc1,89.7%
13,Cc1n[nH]c2ccc(Br)cc2c1=O,107%
14,CCOc1cccc(/C=N/NC(=O)c2cccc(Nc3ccnc(C(F)(F)F)c3)c2)c1O,34.4%
15,COc1ccc(CNc2c3ccccc3nc3ccccc23)c(OC)c1,38.7%
16,COc1ccc2c(c1)c(-c1nc(-c3c[nH]c4ncccc34)cs1)cn2CCO,66.5%
17,COc1ccc(C(O)c2cc3c(N)c(C(=O)Nc4cccc(Cl)c4C)sc3nc2C)cc1 (stereo unspecified),-29.5% (active)
18,CC1CCN(C(=S)SCC(=O)NC(=O)c2ccccc2)CC1,106%

row,SMILES,growth
1,CS(=O)(=O)Nc1cc(-c2ccc3ncc(C#N)c(Nc4ccc(F)c(Cl)c4)c3c2)cnc1Cl,2.34% (active)
2,CCN1C(=O)N(CC)C2C1NN=c1s/c(=C3\C(=O)N(CC(C)C)c4ccccc43)c(=O)n12 (stereo unspecified),-16.4% (active)
3,O=C(CI)NC(=O)NC(=O)NCc1ccccc1,21%
4,CCn1cc(CNc2ccc(C(=O)Nc3cc4cc(OC)c(OC)cc4c(C)n3)cc2)cn1,10.5%
5,C=CCN1C(=O)c2cccc3c(N4CCOCC4)ccc(c23)C1=O,0.357% (active)
6,CC1=C2[C@@H](CC1)[C@]1(C)O[C@@](c3ccccc3)(C[C@H]1OC(=O)CO)[C@H]2OC(=O)/C=C/c1ccccc1,-80.7% (active)
7,CSc1nc(C)c([N+](=O)[O-])c(N)n1,107%
8,CCOC(=O)c1c(C)nc2c(c1N)/C(=C/c1ccc(OC)cc1)C(=O)N2Cc1ccccc1,63.4%
9,CCN(CC)Cc1cc(Nc2ccnc3cc(Cl)ccc23)ccc1O,97.8%
10,Cc1ccc(-c2nc3nc(-c4ccccc4)nc(N4CCCN(S(C)(=O)=O)CC4)c3o2)cc1,34.5%
11,CCCCCN(CCCCC)CC(O)c1cc(C)c2ccc3cc(C(C)C)ccc3c2c1 (stereo unspecified),0.846% (active)
12,NC(N)=NS(=O)(=O)c1ccc(NC2=C(I)C(=O)c3ncccc3C2=O)cc1,109%
13,O=C1/C(=C\c2ccccn2)c2ccccc2N1c1c(Cl)cccc1Cl,-5.05% (active)
14,CCCCNC(=O)Oc1ccc(/C(=C(/C)Cc2ccc(OC)cc2)c2ccc(OCCN3CCCCC3)cc2)cc1,67.8%
15,O=C(/C=C/c1ccc(Cl)cc1)c1cccc(OCCCOc2cccc(C(=O)/C=C/c3ccc(Cl)cc3)c2)c1,101%
16,Cc1ccc(/C=C(\C#N)n2nnc3cc(F)c(F)cc32)cc1,-35.4% (active)
17,O=P(O)(O)OCC1OC(n2cnc3c(NCc4ccco4)ncnc32)C(O)C1O (stereo unspecified),16.2%
18,O=C(C1=Cc2cc3ccccc3n2Cc2cnnn21)c1ccc(O)cc1,-7.67% (active)
